Records with an inconclusive call do not appear. More than one record can exist for a structure, and the calls need not agree. The source made the active and inactive calls. The calls were made as follows, unless noted: active = hit-call score of the fitted dose curve at least 0.9, where 1 is the maximum; inconclusive = response in the unintended direction; inactive = score below 0.9.
What was measured:
[1] = CCTE_Mundy_HCI_Cortical_NOG_NeuronCount: CCTE's Neurite Outgrowth Assay in rat cortical cells for Neuron Count, Mundy Lab (AID 2284236);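 also: neurons counted by imaging betaIII-tubulin and Hoechst stained cortical cells; cells exposed to compound for about 48 hours before fixation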
In short: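 Read-out: neuron number by high-content imaging of betaIII-tubulin (Alexa Fluor-488) and Hoechst-labelled rat primary cortical cells.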

[2] = CCTE_Mundy_HCI_Cortical_NOG_BPCount: CCTE's Neurite Outgrowth Assay in rat cortical cells for Branch Point Count, Mundy Lab (AID 2284237; active = hit-call score of the fitted dose curve at least 0.9, where 1 is the maximum; inactive = score below 0.9;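 as to AC50: branch points counted about two days after chemical exposure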)
In short: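 Measured 50.33 h after dosing, this morphology endpoint uses rat primary cortical cultures labelled for betaIII-tubulin. Branch points are quantified by high-content imaging, with DMSO as negative control and baseline.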

[3] = CCTE_Mundy_HCI_hNP1_Casp3_7: CCTE's Caspase-Glo 3/7 Assay in human neuroprogenitor cells for Apoptosis, Mundy Lab (AID 2284240; active = hit-call score of the fitted dose curve at least 0.9, where 1 is the maximum; inactive = score below 0.9)
In short: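 Neuroepithelial-lineage stem cells from WA09 embryonic cells were treated with chemicals after 40–44 h of culture. Twenty-four hours later, caspase-3/7 activation was detected luminescently after a 30 min room-temperature reagent step, with DMSO as baseline.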

[4] = CCTE_Mundy_HCI_hNP1_CellTiter: CCTE's Cell Titer-Glo 2 Assay in human neuroprogenitor cells for Viability, Mundy Lab (AID 2284241);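 as to AC50: a hit is a drop in ATP luminescence versus DMSO meaning reduced viability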
In short: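 Measures ATP content in human neural progenitors derived from WA09 embryonic cells. Read-out at 26.5 hours after dosing, with DMSO serving as the negative control and baseline.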

[5] = CCTE_Mundy_HCI_Cortical_Synap_Neur_Matur_NeuronCount: CCTE's Synaptogenesis and Neurite Maturation Assay in rat cortical cells for Neuron Count, Mundy Lab (AID 2284242);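 as to AC50: neuron number from Hoechst nuclei and MAP2 staining by high-content imaging; hits reduce neuron count versus DMSO baseline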
In short: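 Rat primary cortical cells received AraC at DIV 5 to arrest glia, then were dosed with chemicals at DIV 7 through DIV 12. Fixed cells were stained for nuclei, MAP2 and synaptophysin, and neurons were counted by high-content imaging relative to DMSO.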

[6] = read-out: Collagen I, COL1A1 (gene 1277); test: BSK_MyoF_CollagenI: BioMAP Diversity Plus: MyoF Assay for Collagen I Biomarker Activity (AID 2284238; active = hit-call score of the fitted dose curve at least 0.9, where 1 is the maximum; inactive = score below 0.9); conditions: primary human lung fibroblasts
In short: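 Multiplexed primary human lung fibroblast system; Collagen I measured by ELISA at 24 h post-dose. Increases are referenced to DMSO.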

[7] = read-out: Collagen III, COL3A1 (gene 1281); test: BSK_MyoF_CollagenIII: BioMAP Diversity Plus: MyoF Assay for Collagen III Biomarker Activity (AID 2284239; active = hit-call score of the fitted dose curve at least 0.9, where 1 is the maximum; inactive = score below 0.9); conditions: primary human lung fibroblasts
In short: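 Compounds are added to primary human lung fibroblasts and left for 24 hours. Collagen III is then quantified by ELISA. Analysis takes DMSO as baseline and fits increases in signal.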

[8] = read-out: Interleukin 17F (IL17F), IL17F (gene 112744); test: BSK_BT_xIL17F: BioMAP Diversity Plus: BT Assay for Interleukin 17F (IL17F) Biomarker Activity (AID 2284243; active = hit-call score of the fitted dose curve at least 0.9, where 1 is the maximum; inactive = score below 0.9); conditions: primary human B cells with PBMC
In short: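 Measures secreted IL-17F from a human B cell plus PBMC co-culture at 24 h post-dose by Luminex xMAP, with DMSO defining baseline activity.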

[9] = TAMU_HCS_1.5hr_SingleDonor1434_Cytotoxicity: Cytotoxicity Assessment using High-content Screening (HCS) Fluorescent Imaging for the Texas A&M University (TAMU) 1.5-hr Human Induced Pluripotent Stem Cell (iPSC)-derived Cardiotoxicity Assay (AID 2284234)
In short: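 Human iPSC-derived cardiomyocytes dosed at 0.2, 1, 10, 100 uM final (0.5% DMSO) for 90 min at 37 C. Hoechst 33342-stained nuclei counted by 10x high-content imaging; POD is EC10, a 10% drop in total cell count versus DMSO.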

[10] = TAMU_PeakParms_SingleDonor1434_QT: Texas A&M University (TAMU) 1.5-hr Human Induced Pluripotent Stem Cell (iPSC)-derived Cardiomyocytes Calcium (Ca+2) Flux Assay for Cardiotoxicity: QT (decay-rise ratio) (AID 2284235)
In short: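 iPSC-derived cardiomyocytes (single donor 1434) dosed at 0.2, 1, 10, 100 uM final in 0.5% DMSO, 90 min at 37C. Ca2+ flux fluorescence decay/rise ratio; EC05 (5% increase versus DMSO) as POD, excluding beat-arrest and severe-notch data.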

Measured: AC50

CCNC(=O)NC(=O)C(C#N)=NOC
inactive: [1] | [2] | [3] | [4]

CC1(C)C(C=C(Cl)Cl)C1C(=O)OC(C#N)c1cccc(Oc2ccccc2)c1 (stereo unspecified)
inactive: [2] | [3] | [4] | [5]

N#CN=C1SCCN1Cc1ccc(Cl)nc1
inactive: [2] | [3] | [4]

COC(=O)N(C(=O)N1CO[C@@]2(C(=O)OC)Cc3cc(Cl)ccc3C2=N1)c1ccc(OC(F)(F)F)cc1
inactive: [2] | [3] | [4]

CCOP(=O)(OCC)Oc1nc(Cl)c(Cl)cc1Cl
inactive: [1] | [2] | [3] | [4] | [5]
active: [3] 50 µM

COCC(C)N(C(=O)CCl)c1c(C)csc1C (stereo unspecified)
active: [6] 17.3 µM | [7] 26.2 µM | [8] 23.8 µM

Cc1c(COC(=O)[C@@H]2[C@H](/C=C(\Cl)C(F)(F)F)C2(C)C)cccc1-c1ccccc1
active: [1] 21.2 µM | [2] 25.9 µM | [3] 10.3 µM | [4] 9.1 µM | [5] 2.95 µM

CCN(CC)c1nc(C)cc(OP(=S)(OC)OC)n1
active: [1] 80.8 µM | [2] 90.6 µM | [3] 75.1 µM | [4] 71.4 µM | [5] 9.92 µM

CO/N=C(/C1=NOCCO1)c1ccccc1Oc1ncnc(Oc2ccccc2Cl)c1F
active: [1] 10.9 µM | [2] 2.55 µM | [3] 90 µM | [5] 1.52 µM

CS(=O)(=O)c1ccc(C(=O)C2C(=O)CCCC2=O)c([N+](=O)[O-])c1
inactive: [2] | [3] | [4]

COP(=O)(OC)O/C(C)=C/C(=O)N(C)C
inactive: [2] | [3] | [5]

CNC(=O)Oc1cccc2ccccc12
inactive: [9] | [2] | [3] | [4]
active: [5] 22.9 µM

O=C(Nc1ccccc1-c1ccc(Cl)cc1)c1cccnc1Cl
inactive: [1] | [2] | [3] | [4]

CC(C)(C)C(=O)C(Oc1ccc(Cl)cc1)n1cncn1 (stereo unspecified)
inactive: [1] | [3] | [4]
active: [2] 33.2 µM | [5] 11 µM

CN/C(=N\[N+](=O)[O-])NCc1cnc(Cl)s1
inactive: [1] | [2] | [3] | [4]

COP(=S)(OC)SCn1nnc2ccccc2c1=O
inactive: [1] | [2] | [3] | [4]

CS(=O)(=O)c1cc(C(F)(F)F)ccc1C(=O)c1cnoc1C1CC1
active: [1] 9.92 µM
inactive: [2] | [3] | [4]

O=C1C2CC=CCC2C(=O)N1SC(Cl)(Cl)Cl (stereo unspecified)
active: [9] 84.7 µM
inactive: [10]

CCSC(=O)N1CCCCCC1
inactive: [1] | [2] | [3] | [4] | [5]

C=C(C)CN(CC)c1c([N+](=O)[O-])cc(C(F)(F)F)cc1[N+](=O)[O-]
active: [1] 50 µM | [2] 50 µM | [3] 77.5 µM | [4] 31.5 µM | [5] 8.46 µM

— PubChem BioAssay (EPA / NIEHS)
